The text below walks through data of PubChem BioAssay (NCI).

Holding throughout (assay): NCI-60 one-dose screen, 48 h (100 = growth as untreated, 0 = no growth, -100 = all killed)
Holding throughout (details): 10 µM unless noted

Experiment [1] has as its system NCI-H23 lung.
In experiment [2] the test system is NCI-H226 lung.
For experiment [3], the system named is NCI-H322M lung.
Experiment [4] relates to HOP-62 NSCLC.
The subject of experiment [5] is NCI-H460 lung.
Experiment [6] has as its system NCI-H522 lung.
Experiment [7] concerns A549/ATCC NSCLC.
The test system of experiment [8] is 786-0 renal.
Experiment [9] has as its system COLO 205 colon.
Experiment [10] relates to DU-145 prostate.
For experiment [11], the system named is MALME-3M melanoma.
The test system of experiment [12] is MDA-MB-231 breast.
Experiment [13] has as its system SF-268 CNS.
Experiment [14] relates to SF-295 CNS.
The subject of experiment [15] is SF-539 CNS.
Experiment [16] deals with UACC-257 melanoma.
The subject of experiment [17] is M14 melanoma.
Experiment [18] has as its system HCT-15 colon.
Experiment [19] deals with RXF 393 renal.
For experiment [20], the system named is K-562 leukemia.

Molecules are shown by their SMILES. About 83,000 compounds went through this panel and 20% of them were active in at least one assay; those are over-represented in the sample as a whole.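 Step 1: grow cells in 96-well plates. Step 2: add test compound at a single concentration. Step 3: incubate 48 h. Step 4: record percent growth.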 Unmarked numbers belong to inactive results. Activity calls are given as the source filed them. The calls were made as follows: active = growth percent below 10; inactive = the rest.

On to `Oc1ccccc1/C=N\Nc1ccccc1`, for which the growth in experiment [1] was 87.5%; in [2], 39.4%; in [3], 59.9%; in experiment [4] it was 65.6%; in experiment [5] it was 30.9%; in experiment [6], 10.5%. Moreover, the growth in experiment [7] is 36.8%; in [8] it was 43.3%; in experiment [9] it was 115%; in experiment [10] it was 58.5%; in experiment [11] it was 95%; in experiment [12], 26.7%. Besides, the growth in [13] was 61.8%; in experiment [14], 19.9%; in experiment [15], 3.41% (active); in experiment [16] it was 95.7%; in [17] it was 39.4%; in [18] it was 25.6%.

On to `Cc1nn(-c2ccccc2)c(Cl)c1C(CC(=O)c1ccc(Cl)cc1)CC(=O)c1ccc(Cl)cc1`, for which the growth is 87.2% in experiment [1]; 88.6% in [2]; 99% in experiment [3]; 97.8% in experiment [4]; 90.1% in experiment [5]; 71.6% in [6]. For the same compound, the growth is 84.3% in [7]; 81.8% in experiment [8]; 98.5% in experiment [9]; 103% in experiment [10]; 94.7% in experiment [11]; 80.5% in experiment [12]. Also, the growth was 92.2% in experiment [19]; 91.3% in [13]; 92.4% in experiment [14]; 100% in [16]; 83.9% in experiment [17]; 86.6% in [18].

Regarding `O=C1Nc2ccc(F)cc2/C1=C/c1nc(-c2ccc(F)cc2)n2ccccc12`, the growth in experiment [1] was 104%; in [2] it was 110%; in experiment [3], 124%; in experiment [4], 96.4%; in experiment [5] it was 99.2%; in [6], 108%. Also, the growth in [7] was 104%; in [8] it was 114%; in experiment [10] it was 74.1%; in experiment [20] it was 106%; in experiment [11], 91.3%; in experiment [12], 80%. Besides, the growth was 108% in [19]; 81.3% in [13]; 92.1% in experiment [14]; 104% in [15]; 104% in [16]; 83.2% in [17]. In addition, the growth in experiment [18] is 105%.

For the compound `Cc1c(C(N)=O)sc2nc(SCC(=O)Nc3ccc(Cl)cc3)n(-c3ccccc3)c(=O)c12`, the growth in experiment [1] is 106%; in [2], 108%; in experiment [3] it was 105%; in experiment [4], 109%; in experiment [5] it was 106%; in experiment [6], 89.2%. Besides, the growth in experiment [7] is 116%; in experiment [8], 104%; in experiment [10], 120%; in [20], 84.2%; in experiment [11], 159%; in [12], 93.1%. The growth in experiment [19] is 95.8%; in [13], 101%; in experiment [15] it was 110%; in experiment [16], 104%; in experiment [17], 104%; in experiment [18], 121%.

For the compound `CCSc1nnc2n(Cc3ccccc3)c(=O)c3c(C)c(C(N)=O)sc3n12`, the growth was 110% in experiment [1]; 93.8% in experiment [2]; 102% in experiment [3]; 101% in [4]; 109% in experiment [5]; 96% in [6]. Also, the growth in experiment [7] was 97%; in [8], 105%; in [9], 121%; in experiment [11], 105%; in experiment [12] it was 103%; in experiment [19] it was 103%. Moreover, the growth is 95.1% in experiment [13]; 91.4% in experiment [14]; 100% in [16]; 112% in [17]; 97.9% in experiment [18].

In the case of `S=C(Nc1ccc(C2=NCCN2)cc1)Nc1ccc(C2=NCCN2)cc1`, the growth in [1] is 82.7%; in experiment [2] it was 86.8%; in [3] it was 117%; in [4], 99.6%; in experiment [5], 106%; in [6] it was 97.2%. Besides, the growth was 99.9% in experiment [7]; 98.2% in experiment [8]; 107% in experiment [10]; 91.4% in [20]; 111% in [11]; 113% in experiment [12]. Also, the growth was 101% in experiment [19]; 120% in [13]; 96.7% in experiment [14]; 93.4% in [15]; 93.8% in [16]; 94.5% in [17]. Further, the growth in experiment [18] is 101%.

Take `CCCCn1c(Cc2ccc(Cl)cc2)nc2cc(OC)c(OC)cc2c1=O`: the growth was 74.6% in experiment [1]; 66.4% in [2]; 97.3% in experiment [3]; 91.2% in [4]; 90.6% in experiment [5]; 71.6% in experiment [6]. Further, the growth in experiment [7] is 66.3%; in experiment [8], 84.4%; in experiment [10], 75.5%; in experiment [20] it was 40.3%; in experiment [11], 101%; in experiment [12] it was 70.2%. Also, the growth in experiment [19] is 90%; in [13], 80%; in [14], 71.1%; in experiment [15] it was 105%; in experiment [16] it was 55.5%; in experiment [17], 79.2%. In [18], the growth was 75.4%.

`C/C(=N/N=C(N)N)c1ccc(N)cc1`: the growth in experiment [1] is 100%; in experiment [2], 102%; in experiment [3] it was 79.2%; in experiment [4] it was 91.5%; in [5], 106%; in [6], 91.5%. The growth in experiment [7] is 103%; in experiment [8] it was 96%; in [10] it was 107%; in experiment [20], 94.6%; in experiment [11] it was 115%; in experiment [12] it was 104%. The growth in experiment [19] is 98.5%; in experiment [13] it was 114%; in experiment [15], 96.3%; in experiment [16], 150%; in experiment [17], 95.9%; in experiment [18], 115%.
